# About 410 targets per protein were measured; listed, in parts, are those with the strongest signals and a random draw of the rest.
# B1: OGAN (protein)
# chain: MVQKESQATLEERESELSSNPAASAGASLEPPAAPAPGEDNPAGAGGAAVAGAAGGARRFLCGVVEGFYGRPWVMEQRKELFRRLQKWELNTYLYAPKDDYKHRMFWREMYSVEEAEQLMTLISAAREYEIEFIYAISPGLDITFSNPKEVSTLKRKLDQVSQFGCRSFALLFNDIDHNMCAADKEVFSSFAHAQVSITNEIYQYLGEPETFLFCPTEYCGTFCYPNVSQSPYLRTVGEKLLPGIEVLWTGPKVVSKEIPVESIEEVSKIIKRAPVIWDNIHANDYDQKRLFLGPYKGRSTELIPRLKGVLTNPNCEFEANYVAIHTLATWYKSNMNGVRKDVVMTDSEDSTVSIQIKLENEGSDEDIETDVLYSPQMALKLALTEWLQEFGVPHQY
# Assays:
# Assay in all cases: glycan array binding signal (z-score within array); higher = stronger binding
# Details in all cases: glycan notation: IUPAC condensed, linker removed
# Gal3S6S(b1-4)GlcNAc = target: Gal3S6S(b1-4)GlcNAc
# Procedure, shortened: (§1)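 Glycan array data were curated from 3228 arrays in the Consortium for Functional Glycomics database and kept only where the protein sequence was available. Glycan names were converted to IUPAC-condensed notation, and columns mapping to the same glycan were averaged. The binding signal is a within-array Z-score, averaged across arrays of the same protein sequence at different concentrations or buffers and across linkers. Negative Z-scores can be read as non-binding.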
# [1] = target: Glc(a1-4)Glc(a1-4)Glc(a1-4)Glc
# Procedure, shortened: as §1
# [2] = target: GlcA3S(b1-3)Gal(b1-4)GlcNAc(b1-2)Man
# Procedure, shortened: as §1
# [3] = target: GlcNAc(a1-3)Gal(b1-4)GlcNAc
# Procedure, shortened: as §1
# [4] = target: GlcNAc(a1-4)Gal(b1-4)GlcNAc(b1-3)Gal(b1-4)GlcNAc(b1-3)Gal(b1-4)GlcNAc
# Procedure, shortened: as §1
# [5] = target: GlcNAc(a1-4)Gal(b1-4)GlcNAc(b1-3)Gal(b1-4)[Fuc(a1-3)]GlcNAc(b1-3)Gal(b1-4)[Fuc(a1-3)]GlcNAc
# Procedure, shortened: as §1
# [6] = target: GlcNAc(b1-2)Man(a1-3)[GlcNAc(b1-4)][GlcNAc(b1-2)Man(a1-6)]Man(b1-4)GlcNAc(b1-4)[Fuc(a1-6)]GlcNAc
# Procedure, shortened: as §1
# [7] = target: GlcNAc(b1-3)Gal(b1-3)GalNAc
# Procedure, shortened: as §1
# [8] = target: GlcNAc(b1-3)Gal(b1-4)GlcNAc
# Procedure, shortened: as §1
# [9] = target: GlcNAc(b1-3)Gal(b1-4)GlcNAc(b1-2)Man(a1-3)[GlcNAc(b1-3)Gal(b1-4)GlcNAc(b1-2)Man(a1-6)]Man(b1-4)GlcNAc(b1-4)GlcNAc
# Procedure, shortened: as §1
# [10] = target: GlcNAc(b1-3)Gal(b1-4)GlcNAc(b1-3)Gal(b1-4)GlcNAc
# Procedure, shortened: as §1
# [11] = target: GlcNAc(b1-3)Gal(b1-4)GlcNAc(b1-3)Gal(b1-4)GlcNAc(b1-3)Gal(b1-4)GlcNAc(b1-3)Gal(b1-4)GlcNAc(b1-2)[GlcNAc(b1-3)Gal(b1-4)GlcNAc(b1-3)Gal(b1-4)GlcNAc(b1-3)Gal(b1-4)GlcNAc(b1-3)Gal(b1-4)GlcNAc(b1-6)]Man(a1-6)[GlcNAc(b1-3)Gal(b1-4)GlcNAc(b1-3)Gal(b1-4)GlcNAc(b1-3)Gal(b1-4)GlcNAc(b1-3)Gal(b1-4)GlcNAc(b1-2)Man(a1-3)]Man(b1-4)GlcNAc(b1-4)[Fuc(a1-6)]GlcNAc
# Procedure, shortened: as §1
# [12] = target: GlcNAc(b1-3)Gal(b1-4)GlcNAc(b1-6)[GlcNAc(b1-3)Gal(b1-3)]GalNAc
# Procedure, shortened: as §1
# [13] = target: GlcNAc(b1-3)[GlcNAc(b1-4)][GlcNAc(b1-6)]GlcNAc
# Procedure, shortened: as §1
# Kdn(a2-3)Gal(b1-4)Glc = target: Kdn(a2-3)Gal(b1-4)Glc
# Procedure, shortened: as §1
# Man(a1-2)Man(a1-3)Man = target: Man(a1-2)Man(a1-3)Man
# Procedure, shortened: as §1
# [14] = target: Man(a1-2)Man(a1-3)[Man(a1-2)Man(a1-6)]Man(a1-6)[Man(a1-2)Man(a1-2)Man(a1-3)]Man(b1-4)GlcNAc(b1-4)GlcNAc
# Procedure, shortened: as §1
# MurNAc(b1-4)GlcNAc = target: MurNAc(b1-4)GlcNAc
# Procedure, shortened: as §1
# [15] = target: Neu5Ac(a2-3)Gal(b1-3)GalNAc(b1-3)Gal(a1-4)Gal(b1-4)Glc
# Procedure, shortened: as §1
# [16] = target: Neu5Ac(a2-3)Gal(b1-3)GalNAc(b1-4)[Neu5Ac(a2-8)Neu5Ac(a2-3)]Gal(b1-4)Glc
# Procedure, shortened: as §1
# [17] = target: Neu5Ac(a2-3)Gal(b1-4)GlcNAc(b1-2)Man(a1-3)[Neu5Ac(a2-6)Gal(b1-4)GlcNAc(b1-2)Man(a1-6)]Man(b1-4)GlcNAc(b1-4)GlcNAc
# Procedure, shortened: as §1
# [18] = target: Neu5Ac(a2-3)Gal(b1-4)GlcNAc(b1-3)GalNAc
# Procedure, shortened: as §1
# [19] = target: Neu5Ac(a2-3)Gal(b1-4)[Fuc(a1-3)]GlcNAc(b1-3)Gal
# Procedure, shortened: as §1
# [20] = target: Neu5Ac(a2-6)Gal(b1-4)GlcNAc(b1-2)Man(a1-3)[Gal(b1-4)GlcNAc(b1-2)Man(a1-6)]Man(b1-4)GlcNAc(b1-4)GlcNAc
# Procedure, shortened: as §1
# [21] = target: Neu5Ac(a2-6)Gal(b1-4)GlcNAc(b1-2)Man(a1-3)[GlcNAc(b1-4)][Neu5Ac(a2-6)Gal(b1-4)GlcNAc(b1-2)Man(a1-6)]Man(b1-4)GlcNAc(b1-4)GlcNAc
# Procedure, shortened: as §1
# [22] = target: Neu5Ac(a2-6)Gal(b1-4)GlcNAc(b1-3)Gal(b1-4)GlcNAc(b1-3)Gal(b1-4)GlcNAc(b1-2)Man(a1-3)[Neu5Ac(a2-6)Gal(b1-4)GlcNAc(b1-3)Gal(b1-4)GlcNAc(b1-3)Gal(b1-4)GlcNAc(b1-2)Man(a1-6)]GalNAc
# Procedure, shortened: as §1
# [23] = target: Neu5Ac(a2-6)Gal(b1-4)GlcNAc6S
# Procedure, shortened: as §1
# [24] = target: Neu5Ac(a2-8)Neu5Ac(a2-3)[Gal(b1-3)GalNAc(b1-4)]Gal(b1-4)Glc
# Procedure, shortened: as §1
# [25] = target: Neu5Gc(a2-6)Gal(b1-4)GlcNAc
# Procedure, shortened: as §1
# [26] = target: Neu5Gc(b2-6)Gal(b1-4)GlcNAc
# Procedure, shortened: as §1
binder,measurement,setting,value
B1,glycan array binding signal (z-score),Gal3S6S(b1-4)GlcNAc,-0.035
same,glycan array binding signal (z-score),[1],0.06
same,glycan array binding signal (z-score),[2],-0.022
same,glycan array binding signal (z-score),[3],-0.068
same,glycan array binding signal (z-score),[4],-0.058
same,glycan array binding signal (z-score),[5],-0.057
same,glycan array binding signal (z-score),[6],-0.074
same,glycan array binding signal (z-score),[7],-0.035
same,glycan array binding signal (z-score),[8],-0.063
same,glycan array binding signal (z-score),[9],-0.058
same,glycan array binding signal (z-score),[10],-0.055
same,glycan array binding signal (z-score),[11],0.044
same,glycan array binding signal (z-score),[12],-0.052
same,glycan array binding signal (z-score),[13],-0.047
same,glycan array binding signal (z-score),Kdn(a2-3)Gal(b1-4)Glc,-0.059
same,glycan array binding signal (z-score),Man(a1-2)Man(a1-3)Man,-0.01
same,glycan array binding signal (z-score),[14],-0.036
same,glycan array binding signal (z-score),MurNAc(b1-4)GlcNAc,-0.024
same,glycan array binding signal (z-score),[15],-0.065
same,glycan array binding signal (z-score),[16],-0.051
same,glycan array binding signal (z-score),[17],-0.048
same,glycan array binding signal (z-score),[18],-0.082
same,glycan array binding signal (z-score),[19],-0.094
same,glycan array binding signal (z-score),[20],-0.055
same,glycan array binding signal (z-score),[21],-0.034
same,glycan array binding signal (z-score),[22],0.039
same,glycan array binding signal (z-score),[23],-0.052
same,glycan array binding signal (z-score),[24],-0.052
same,glycan array binding signal (z-score),[25],-0.071
same,glycan array binding signal (z-score),[26],-0.021

# — the supplement of paper PMC8728848
